Screens as filed in PubChem BioAssay.
Tb PYK inh: T. brucei pyruvate kinase inhibition; Q57TT1; TbPYK enzyme, Kinase-Glo Plus ATP luminescence, 45 min; Potency, µM (highest dose often 76.8 µM), for inactives: at the highest dose activity, negative = inhibition, usual class: inhibitors; hit rate 0.12% among 410,000; AID 624173; note: potency is the fitted concentration of half-maximal effect; % is set by controls: 0 for no effect and ±100 for the full control effect; nearly all actives have a fitted effect of over 50% in size
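Glycolytic pyruvate kinase of T. brucei was incubated with substrate, test compound and 130 uM ADP for 45 minutes at room temperature. Luminescent Kinase-Glo Plus signal was measured after 10 minutes.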
LmPK inh: blocks Leishmania mexicana pyruvate kinase activity | Q27686 | purified LmPK, Kinase-Glo ATP luminescence, 1 h | Potency, µM (top dose mostly 57.5 µM), inactives show at the highest dose activity change, negative = inhibition, hits mostly inhibitors | hit rate 0.37% among 290,000; note: potency is the fitted concentration of half-maximal effect; % is set by controls: 0 for no effect and ±100 for the full control effect
Target sequence (Q27686 whole entry, looked up): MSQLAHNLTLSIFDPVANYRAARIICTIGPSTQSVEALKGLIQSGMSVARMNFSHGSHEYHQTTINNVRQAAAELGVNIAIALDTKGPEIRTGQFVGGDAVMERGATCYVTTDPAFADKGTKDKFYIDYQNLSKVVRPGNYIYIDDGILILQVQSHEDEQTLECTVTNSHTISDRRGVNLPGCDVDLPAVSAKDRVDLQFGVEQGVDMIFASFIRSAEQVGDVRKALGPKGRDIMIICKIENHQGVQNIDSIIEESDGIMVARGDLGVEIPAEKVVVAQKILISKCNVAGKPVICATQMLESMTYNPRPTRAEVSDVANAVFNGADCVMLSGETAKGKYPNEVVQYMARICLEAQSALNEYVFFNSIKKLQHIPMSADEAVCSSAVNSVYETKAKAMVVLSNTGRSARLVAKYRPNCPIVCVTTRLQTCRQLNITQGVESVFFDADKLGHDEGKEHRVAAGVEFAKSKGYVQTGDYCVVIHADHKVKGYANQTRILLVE
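qHTS format; LmPK 0.1 nM; substrates PEP 0.5 mM and ADP 0.1 mM. One-hour room-temperature incubation, then coupled luciferase luminescence; 0.5 nM enzyme wells mark activation.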
CHX counter: counter-screen hit for Shiga toxin inhibitors, cycloheximide | hit rate 12% among 300,000 | cell reporter, cycloheximide protein synthesis inhibition counterscreen | max response, %; in the data active = max response mostly above about 13%, no sharp cut-off; inactive = mostly below about 14%; note: read at 38.3 µM for the half of the compounds with a filed dose; 0% is about no effect
Shiga toxin inh: blocks Shiga toxin action in Vero cells; inhibition, % at 38.7 µM; Vero cells, Shiga toxin protein synthesis inhibition reporter; hit rate 9.2% among 290,000; AID 2315; in the data active = inhibition mostly above about 28%, no sharp cut-off; inactive = mostly below about 43%; note: 0% is about no effect
Sm TGR block: blocks Schistosoma mansoni thioredoxin glutathione reductase; purified TGR, DTNB reduction, TNB absorbance 405 nm; Potency, µM (doses to about 114 µM), inactives show top-dose activity change, negative = inhibition, most hits filed as inhibitors; hit rate 3% among 360,000; note: potency is the fitted concentration of half-maximal effect; % is set by controls: 0 for no effect and ±100 for the full control effect; nearly all actives have a fitted effect of over 60% in size
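First, TGR (20 nM dispensed) and NADPH were mixed with compound. Second, a 15 min room-temperature incubation followed. Third, further NADPH and then DTNB were added to start the reaction. Finally, TNB absorbance was monitored kinetically.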
FBPA Giardia inh: inhibitors of Giardia lamblia fructose-1,6-bisphosphate aldolase | A8B2U2 | purified Giardia FBPA | Potency, µM (series often up to 59.6 µM), for inactives: at the top dose activity, negative = inhibition, usual class: inhibitors | hit rate 0.71% among 290,000 | AID 2451; note: potency is the fitted concentration of half-maximal effect; % is set by controls: 0 for no effect and ±100 for the full control effect; nearly all actives have a fitted effect of over 55% in size
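40 nM FBPA preincubated 10 min at RT with compound (up to 57.5 uM final), then substrate plus GAPDH/TPI/NAD/arsenate coupling and diaphorase/resazurin added. Fluorescence read after 20 min at RT, 525/598 nm.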
* hit, by the source's call. The sample as a whole holds a higher share of hits than the screen did. Unless noted, calls come from the whole dose curve; as a rule, active = well fitted curve in the direction sought with a large enough effect; inconclusive = small, poorly fitted or top-dose-only effect, or another doubt; inactive = no such curve, though single readings can be large; an effect the other way counts as inactive or inconclusive.

How did C#CCNC(=O)C1=C[C@H](C2CCCCC2)C[C@H](OCCCCO)O1 do in these assays?
Tb PYK inh: -1%; LmPK inh: 8%; CHX counter: -2; Shiga toxin inh: -1; Sm TGR block: 13µM*; FBPA Giardia inh: -15%

How did O=C(C[C@@H]1C/C=C/CCCC(=O)O[C@H](c2ccccc2)CNC1=O)N[C@H](CO)Cc1ccccc1 do in these assays?
Tb PYK inh: -2%

What do the screens show for `CC(C)Oc1ccc(OCCNC2CCCC2)cc1`?
Tb PYK inh: -5%; LmPK inh: -4%; CHX counter: 19; Shiga toxin inh: 74*; Sm TGR block: -27%; FBPA Giardia inh: -7%

What do the screens show for `COc1ccc(Cl)cc1NC(=O)c1c(NCc2cccnc2)sc2c1CCCC2`?
Tb PYK inh: inconclusive; Sm TGR block: 20µM*

How did CCOC(=O)C(=O)C1=C(N2CCOCC2)/C(=C\c2ccc(F)cc2)CC1 do in these assays?
Tb PYK inh: 1%; LmPK inh: 2%; CHX counter: 8; Shiga toxin inh: 3; Sm TGR block: 28µM*; FBPA Giardia inh: -9%

How did O=C(/C=C/c1ccco1)NC(=S)Nc1cccc(-c2nc3ccccc3s2)c1 do in these assays?
Tb PYK inh: -4%

Results for COc1ccc(NC(=O)Cn2cnc3c(oc4ccccc43)c2=O)cc1OC ?
Tb PYK inh: -9%; Sm TGR block: -2%

How did Nc1c(C(=O)Nc2ccccc2F)sc2nc3c(cc12)CCCCCC3 do in these assays?
Tb PYK inh: 3%; Sm TGR block: -2%

What do the screens show for `CCn1c(O)c(/C=C2\C=Nc3ccccc32)sc1=O`?
Tb PYK inh: -3%; LmPK inh: 1%; CHX counter: 34*; Shiga toxin inh: 78*; Sm TGR block: 1%; FBPA Giardia inh: -6%

Results for CCOC(=O)c1ccc(N2C(=O)CC(N3CCN(Cc4ccccc4)CC3)C2=O)cc1 (stereo not drawn) ?
Tb PYK inh: 1%; LmPK inh: 0%; CHX counter: -2; Shiga toxin inh: -5; Sm TGR block: -32%; FBPA Giardia inh: 7%

What do the screens show for `O=C(NCCc1ccccn1)/C(=C/c1ccco1)NC(=O)c1ccccc1`?
Tb PYK inh: 3%; LmPK inh: -5%; CHX counter: 33*; Shiga toxin inh: 49*; Sm TGR block: 7%; FBPA Giardia inh: inconclusive

Results for Cc1cccc(N2CCN(C(=O)CN3C(=O)COc4ccc(S(=O)(=O)N5CCC(C)CC5)cc43)CC2C)c1 (stereo not drawn) ?
Tb PYK inh: 3%; Sm TGR block: -2%

What do the screens show for `Cc1oc(-c2ccccc2F)nc1CS(=O)CC(=O)NC1CCCC1` (stereo not drawn)?
Tb PYK inh: -11%; LmPK inh: -2%; CHX counter: 1; Shiga toxin inh: 20; Sm TGR block: 14µM*; FBPA Giardia inh: 1%

What do the screens show for `CC(C(=O)NCc1ccco1)c1ccc([N+](=O)[O-])cc1` (stereo not drawn)?
Tb PYK inh: -19%; LmPK inh: 0%; CHX counter: -1; Shiga toxin inh: -4; FBPA Giardia inh: 4%

How did CC1CCN(C(=O)C2CCN(S(=O)(=O)c3cccs3)CC2)CC1 do in these assays?
Tb PYK inh: -5%; LmPK inh: 0%; CHX counter: 17*; Shiga toxin inh: 41; Sm TGR block: -8%; FBPA Giardia inh: 1%

Results for COc1ccc(OC)c(NC(=O)c2cc3c(n(-c4ccc(Cl)cc4)c2=O)CC(C)(C)CC3=O)c1 ?
Tb PYK inh: 1%; Sm TGR block: 8%

Results for CN(C)/C=C/C(=O)c1cnc(-c2ccc(Cl)cc2)s1 ?
Tb PYK inh: -3%; LmPK inh: -13%; CHX counter: 51*; Shiga toxin inh: 97*; Sm TGR block: -17%; FBPA Giardia inh: 2%

Results for CC(C)Cc1ccc(-c2cc3nc(NCCOc4ccccc4)ccn3n2)cc1 ?
Tb PYK inh: 5%
